Inconclusive results are not listed. Active and inactive are the calls of the source. The call rests on the fitted dose curve; in most records, active means well fitted curve in the direction sought with a large enough effect; inconclusive means small, poorly fitted or top-dose-only effect, or another doubt; inactive means no such curve, though single readings can be large; an effect the other way counts as inactive or inconclusive.
Tests used:
[1] = target: ATP-dependent 6-phosphofructokinase (Trypanosoma brucei brucei) (UniProt O15648); assay: qHTS Assay to Find Inhibitors of T. brucei phosphofructokinase: hit validation (AID 492961);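 further: luminescence reports ADP formed as PFK phosphorylates fructose-6-phosphate with ATP; on the % scale 0 is the no-effect control and ±100 the full control effect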
ATP-dependent 6-phosphofructokinase (Trypanosoma brucei brucei), sequence (O15648 whole entry, looked up): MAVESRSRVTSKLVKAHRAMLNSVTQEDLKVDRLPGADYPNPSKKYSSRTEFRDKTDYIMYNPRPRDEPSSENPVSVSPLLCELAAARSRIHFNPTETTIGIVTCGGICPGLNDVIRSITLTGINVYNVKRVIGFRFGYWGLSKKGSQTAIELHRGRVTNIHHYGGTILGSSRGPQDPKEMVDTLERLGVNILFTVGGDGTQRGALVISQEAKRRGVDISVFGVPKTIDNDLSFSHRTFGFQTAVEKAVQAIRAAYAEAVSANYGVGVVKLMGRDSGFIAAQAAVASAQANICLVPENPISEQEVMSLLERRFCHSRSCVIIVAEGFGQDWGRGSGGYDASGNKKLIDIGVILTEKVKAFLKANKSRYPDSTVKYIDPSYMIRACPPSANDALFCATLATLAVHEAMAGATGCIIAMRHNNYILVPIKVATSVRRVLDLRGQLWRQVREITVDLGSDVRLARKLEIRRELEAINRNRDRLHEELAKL
Method in brief: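 ADP-Glo luminescence read-out of ADP formed by 1.25 nM PFK from 0.1 mM ATP and 0.5 mM F6P (TEA pH 8.0, 45 min, RT). Compounds titrated; activity normalized to no-enzyme and full-enzyme controls.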

[2] = qHTS profiling for inhibitors of Plasmodium falciparum proliferation (AID 504749);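 further: 0% = DMSO vehicle and full inhibition = artemisinin control; nearly all actives have a fitted effect of over 60% in size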; settings: P. falciparum in erythrocytes, SYBR Green DNA, 72 h, at 28.7 µM (top of the series)
Method in brief: (§1)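 Three-day growth assay of blood-stage parasites in erythrocytes (0.3% parasitemia, 2.5% hematocrit) at 37 C, 5% CO2, quantified by SYBR Green DNA staining after overnight detergent lysis.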

[3] = tested on: 3D7; assay: as above; settings: P. falciparum in erythrocytes, SYBR Green DNA, 72 h; series mostly up to 28.7 µM
Method in brief: as §1

[4] = tested on: AA1029; assay: as above; settings: P. falciparum in erythrocytes, SYBR Green DNA, 72 h; series mostly up to 28.7 µM
Method in brief: as §1

[5] = tested on: AS120; assay: as above; settings: P. falciparum in erythrocytes, SYBR Green DNA, 72 h; series mostly up to 28.7 µM
Method in brief: as §1

[6] = tested on: ATS189; assay: as above; settings: P. falciparum in erythrocytes, SYBR Green DNA, 72 h; series mostly up to 28.7 µM
Method in brief: as §1

[7] = tested on: C2A; assay: as above; settings: P. falciparum in erythrocytes, SYBR Green DNA, 72 h; series mostly up to 28.7 µM
Method in brief: as §1

[8] = tested on: CP185; assay: as above; settings: P. falciparum in erythrocytes, SYBR Green DNA, 72 h; series mostly up to 28.7 µM
Method in brief: as §1

[9] = tested on: CP191; assay: as above; settings: P. falciparum in erythrocytes, SYBR Green DNA, 72 h; series mostly up to 28.7 µM
Method in brief: as §1

[10] = tested on: CP192; assay: as above; settings: P. falciparum in erythrocytes, SYBR Green DNA, 72 h; series mostly up to 28.7 µM
Method in brief: as §1

[11] = tested on: CP194; assay: as above; settings: P. falciparum in erythrocytes, SYBR Green DNA, 72 h; series mostly up to 28.7 µM
Method in brief: as §1

[12] = tested on: CP211; assay: as above; settings: P. falciparum in erythrocytes, SYBR Green DNA, 72 h; series mostly up to 28.7 µM
Method in brief: as §1

[13] = tested on: CP217; assay: as above; settings: P. falciparum in erythrocytes, SYBR Green DNA, 72 h; series mostly up to 28.7 µM
Method in brief: as §1

[14] = tested on: CP237; assay: as above; settings: P. falciparum in erythrocytes, SYBR Green DNA, 72 h; series mostly up to 28.7 µM
Method in brief: as §1

[15] = tested on: CP238; assay: as above; settings: P. falciparum in erythrocytes, SYBR Green DNA, 72 h; series mostly up to 28.7 µM
Method in brief: as §1

[16] = tested on: CP247; assay: as above; settings: P. falciparum in erythrocytes, SYBR Green DNA, 72 h; series mostly up to 28.7 µM
Method in brief: as §1

[17] = tested on: CP252; assay: as above; settings: P. falciparum in erythrocytes, SYBR Green DNA, 72 h; series mostly up to 28.7 µM
Method in brief: as §1

[18] = tested on: CP286; assay: as above; settings: P. falciparum in erythrocytes, SYBR Green DNA, 72 h; series mostly up to 28.7 µM
Method in brief: as §1

[19] = tested on: Dd2; assay: as above; settings: P. falciparum in erythrocytes, SYBR Green DNA, 72 h; series mostly up to 28.7 µM
Method in brief: as §1

[20] = tested on: P94_40; assay: as above; settings: P. falciparum in erythrocytes, SYBR Green DNA, 72 h; series mostly up to 28.7 µM
Method in brief: as §1

CC(C)(C)C(=O)OCC(=O)C1CCC2C3CCC4=CC(=O)CCC4(C)C3CCC12C (stereo not given)
inactive: Potency [1] | activity, negative = inhibition ([2]; parasite line A) 6.25% | activity, negative = inhibition ([2]; parasite line B) 11.2% | Potency [3] | Potency [4] | Potency [5] | Potency [6] | Potency [7] | Potency [8] | Potency [9] | Potency [10] | Potency [11] | Potency [12] | Potency [13] | Potency [14] | Potency [15] | Potency [16] | Potency [17] | Potency [18] | Potency [19] | Potency [20]

CC(=O)NC1[C@H]([C@H](O)[C@H](O)CO)OC(C(=O)O)=C[C@H]1N=C(N)N (stereo not given in full)
inactive: Potency [1] | activity, negative = inhibition ([2]; parasite line A) 4.99% | activity, negative = inhibition ([2]; parasite line B) 6.49% | Potency [3] | Potency [4] | Potency [5] | Potency [6] | Potency [7] | Potency [8] | Potency [9] | Potency [10] | Potency [11] | Potency [12] | Potency [13] | Potency [14] | Potency [15] | Potency [16] | Potency [17] | Potency [18] | Potency [19] | Potency [20]

O=C(OC[C@@H]1O[C@@](O)(COC(=O)c2cccnc2)[C@H](OC(=O)c2cccnc2)[C@H]1OC(=O)c1cccnc1)c1cccnc1
inactive: Potency [1] | activity, negative = inhibition ([2]; parasite line A) 18.2% | activity, negative = inhibition ([2]; parasite line B) -0.864% | Potency [3] | Potency [4] | Potency [5] | Potency [6] | Potency [7] | Potency [8] | Potency [9] | Potency [10] | Potency [11] | Potency [12] | Potency [13] | Potency [14] | Potency [15] | Potency [16] | Potency [17] | Potency [18] | Potency [19] | Potency [20]

CC(c1ncncc1F)[C@](O)(Cn1cncn1)c1ccc(F)cc1F (stereo not given in full)
inactive: Potency [1] | activity, negative = inhibition ([2]; parasite line A) 7.39% | activity, negative = inhibition ([2]; parasite line B) -17.3% | Potency [3] | Potency [4] | Potency [5] | Potency [6] | Potency [7] | Potency [8] | Potency [9] | Potency [10] | Potency [11] | Potency [12] | Potency [13] | Potency [14] | Potency [15] | Potency [16] | Potency [17] | Potency [18] | Potency [19] | Potency [20]

C[S+](C)CC[C@H](N)C(=O)O
inactive: Potency [1] | activity, negative = inhibition ([2]; parasite line A) 2.14% | activity, negative = inhibition ([2]; parasite line B) 12.4% | Potency [3] | Potency [4] | Potency [5] | Potency [6] | Potency [7] | Potency [8] | Potency [9] | Potency [10] | Potency [11] | Potency [12] | Potency [13] | Potency [14] | Potency [15] | Potency [16] | Potency [17] | Potency [18] | Potency [19] | Potency [20]
